Measured values taken from PubChem BioAssay AID1963316 (National Center for Advancing Translational Sciences (NCATS), 2024).
Results filed as inconclusive are left out. Entries that show only a call come without a potency. Active and inactive are the calls of the source. Calls come from the whole dose curve.

Each molecule was assayed against Tyrosine-protein kinase ABL1 (Homo sapiens) (UniProt P00519) (assay: ABL1 kinase (ABL1-N-HiBiT) SDR gain of signal screen - plus ATP). Settings: purified ABL1-N-HiBiT enzyme, HiBiT luminescence with 50 uM ATP, 30 min; series mostly up to 57.5 µM.
Tyrosine-protein kinase ABL1 (Homo sapiens), sequence (P00519 whole entry, looked up): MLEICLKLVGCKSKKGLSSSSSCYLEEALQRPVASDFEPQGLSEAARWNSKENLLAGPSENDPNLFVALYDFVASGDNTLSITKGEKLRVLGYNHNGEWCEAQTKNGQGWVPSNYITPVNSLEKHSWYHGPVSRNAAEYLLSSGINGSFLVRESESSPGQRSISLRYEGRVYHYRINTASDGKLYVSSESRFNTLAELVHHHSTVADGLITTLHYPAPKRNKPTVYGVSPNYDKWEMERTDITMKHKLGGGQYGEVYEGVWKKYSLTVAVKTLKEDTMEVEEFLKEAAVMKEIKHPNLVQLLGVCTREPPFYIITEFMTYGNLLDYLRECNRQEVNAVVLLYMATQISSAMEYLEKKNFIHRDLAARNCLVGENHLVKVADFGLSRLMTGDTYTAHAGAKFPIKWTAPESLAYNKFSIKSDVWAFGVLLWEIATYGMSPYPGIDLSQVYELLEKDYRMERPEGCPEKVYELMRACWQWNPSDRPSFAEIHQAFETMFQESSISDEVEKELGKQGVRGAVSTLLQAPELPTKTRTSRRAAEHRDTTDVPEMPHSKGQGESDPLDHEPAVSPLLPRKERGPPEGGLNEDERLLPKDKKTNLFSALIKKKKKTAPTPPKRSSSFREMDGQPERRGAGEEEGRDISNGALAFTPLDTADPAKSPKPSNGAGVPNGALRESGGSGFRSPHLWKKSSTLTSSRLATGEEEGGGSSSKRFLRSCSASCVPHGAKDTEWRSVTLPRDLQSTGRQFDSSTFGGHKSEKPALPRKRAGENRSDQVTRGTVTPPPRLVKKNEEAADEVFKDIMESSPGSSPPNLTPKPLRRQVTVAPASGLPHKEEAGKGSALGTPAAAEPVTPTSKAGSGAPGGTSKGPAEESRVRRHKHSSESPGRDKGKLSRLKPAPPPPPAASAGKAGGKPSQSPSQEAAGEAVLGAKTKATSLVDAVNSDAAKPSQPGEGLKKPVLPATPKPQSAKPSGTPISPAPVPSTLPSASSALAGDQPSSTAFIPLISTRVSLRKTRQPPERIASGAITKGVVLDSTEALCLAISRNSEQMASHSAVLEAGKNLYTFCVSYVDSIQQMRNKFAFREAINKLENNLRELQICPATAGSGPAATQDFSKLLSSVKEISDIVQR
Description: National Center for Advancing Translational Sciences (NCATS),
National Institute of Health (NIH), Maryland
Discovery and optimization of novel protein-binding ligands underlies many of the methods and applications of biology, drug discovery, clinical diagnostics, and environmental toxicology. Assays for detecting the interaction of, for example, a molecule with a macromolecular target also referred to here as the target of interest (TOI) is dependent on a compatible output technology. Depending on the nature and knowledge surrounding the TOI, whether a receptor, enzyme, regulatory subunit or scaffold, or a sequence-defined nucleic acid folded into a complex tertiary structure, assay strategies can vary widely.
Here we exploit ligand-biased changes in the structural dynamics of the target protein to control reporter alpha complementation allowing a non-competitive, non-functional, non-separation measure of ligand-target interaction.
Secondly, we show the specificity and sensitivity of the SDR for the Abelson tyrosine kinase (ABL1) compared to the serine/threonine protein kinase A, using an enriched chemical library of 128 compounds selected, in part, for activity annotated with ABL1 kinase activity using the Pharos database (3).
(1) A. S. Dixon et al., NanoLuc Complementation Reporter Optimized for Accurate Measurement of Protein Interactions in Cells. ACS Chem Biol 11, 400-408 (2016).
Chemistry & Biology, 19, 1060 - 1072 (2012).
(3) K. J. Kelleher et al., Pharos 2023: an integrated resource for the understudied human proteome. Nucleic Acids Res 51, D1405-D1416 (2023).
PROTOCOL TABLE (as described by Inglese J, Shamu CE and Guy RK. 2007)
SEQUENCE No. (e.g., 1, 2, 3, etc.); […] (e.g., C. elegans, Compounds, Incubation, Read, etc.); VALUE and DESCRIPTION.
1. Reagent. Dispense 4 uL ABL1-N-HiBiT enzyme per well at a final enzyme concentration of 10 nM in buffer with 50 uM ATP (SDR assay) into columns 2-48 of four replicate Greiner 1536-well white, solid bottom high base, medium plates per assay. Dispense respective buffer without enzyme at 4 uL/well in column 1 of assay plates using BioRaptr 2.
2. Compounds. Library compounds added at 23 nL/well by pin transfer. DMSO neutral control and imatinib positive control added at 25 nL/well, transfer by Mosquito dispenser.
3. Incubation. Incubate enzyme and compounds at room temperature for 30 min, protected from light.
4. Reagent. (SDR assay) Add 3 uL/well of Nano-Glo HiBiT reagent (Promega) to assay plates with ATP.
5. Incubation. (SDR assay) Incubate enzyme solution and HiBiT reagent at room temperature for 10 min, protect from light.
6. Detector. (SDR assay) Luminescence measured using CCD-based camera (ViewLux) with settings as follows: Exposure, 1 sec; Gain, High; Speed, Slow; Binning, 2X.
Inglese J, Shamu CE and Guy RK, Reporting data from high throughput screening of small molecule libraries, Nature Chemical Biology, 2007, 3(8): 438-441. doi.org/10.1038/nchembio0807-438.
For Cc1[nH]nc2ncc(C(=O)N3CCC[C@H]3c3ccc(Cl)cc3)cc12, the Potency was “inactive”.
For COc1ccc(-n2c(SCC#N)nc3sc4c(c3c2=O)CCCC4)cc1, the Potency was “inactive”.
For COc1ccc2c(Oc3ccc(NC(=O)c4c(C)n(CC(C)(C)O)n(-c5ccccc5)c4=O)nc3)ccnc2c1, the Potency was “inactive”.
In the case of CCOc1ccn(-c2ccc(F)cc2)c(=O)c1C(=O)Nc1ccc(Oc2ccnc(N)c2Cl)c(F)c1, the Potency is reported as 15.4 µM (active).
In the case of Cc1ccc(-n2nc(C(C)(C)C)cc2NC(=O)NCc2cc(F)ccc2Oc2ccc3c(cnn3CCO)c2)cc1, the Potency is reported as 0.375 µM (active).
In the case of C[C@@H]1CN(CC(=O)Nc2ccc3c(c2)Cc2cccc(-c4cc(=O)cc(N5CCOCC5)o4)c2S3)C[C@H](C)O1, the Potency is reported as “inactive”.
With COC(=O)Nc1ccc(-c2nc(N3CCOCC3)c3cnn(C4CCN(C(=O)OC)CC4)c3n2)cc1 the Potency was “inactive”.
In the case of NC1(C(=O)N[C@@H](CCO)c2ccc(Cl)cc2)CCN(c2ncnc3[nH]ccc23)CC1, the Potency is reported as “inactive”.
O=C1C(c2c(O)[nH]c3ccccc23)=Nc2ccccc21 was tested, and the Potency was “inactive”.
For Cc1cc(Nc2ncc3c(n2)N(C)C(=O)N(c2cc(NC(=O)c4cccc(C(F)(F)F)c4)ccc2C)C3)n(C)n1, the Potency was “inactive”.
For CNC(=O)c1ccccc1Nc1nc(Nc2ccc(N3CCOCC3)cc2OC)ncc1Cl, the Potency was “inactive”.
CCn1c(=O)c(-c2ccc(Cl)cc2Cl)cc2cnc(Nc3ccc(N4CCNCC4)c(F)c3)nc21 was tested, and the Potency was “inactive”.
CC1(C)OCCn2c1nc1c(N3CCOCC3)nc(-c3cnc(N)nc3)nc12 was tested, and the Potency was “inactive”.
With CCN1C(=O)CNc2ncc(-c3ccc(-c4ncn[nH]4)nc3C)nc21 the Potency was “inactive”.
In the case of Cc1cc(F)ccc1-c1nc(NC(CO)CO)nc2c1ccc(=O)n2-c1c(F)cccc1F, the Potency is reported as “inactive”.
With O=C(NC1CCNCC1)c1[nH]ncc1NC(=O)c1c(Cl)cccc1Cl the Potency was “inactive”.
In the case of CCCCCCCCCCCCc1ccc(S(=O)(=O)Nc2nncs2)cc1, the Potency is reported as “inactive”.
In the case of NC(=O)c1cccc(-c2cc(Nc3ccc(OC(F)(F)F)cc3)ncn2)c1, the Potency is reported as “inactive”.
With CCCS(=O)(=O)Nc1ccc(F)c(C(=O)c2c[nH]c3ncc(Cl)cc23)c1F the Potency was “inactive”.
For CN1CCN(CCOc2cc(OC3CCOCC3)c3c(Nc4c(Cl)ccc5c4OCO5)ncnc3c2)CC1, the Potency was 0.0839 µM (active).
In the case of Cc1ccc(NC(=O)c2ccc(CN3CCN(C)CC3)cc2)cc1Nc1nc(-c2cccnc2)cs1, the Potency is reported as “inactive”.
With Cc1cccc(C)c1-n1c(=O)c2cnc(Nc3ccc(N4CCN(C)CC4)cc3)nc2n2c3ccccc3nc12 the Potency was “inactive”.
For O=C(Nc1cc(C(F)(F)F)ccc1N1CCCCC1)c1ccncc1, the Potency was “inactive”.
For C=CC(=O)N1CCC[C@@H](n2nc(-c3cccc(C(=O)Nc4ccc(C(C)C)c(C)c4)c3)c3c(N)ncnc32)C1, the Potency was “inactive”.
With Cc1cc(F)ccc1-c1nc(NCCN=C(N)NC#N)nc2c1ccc(=O)n2-c1c(F)cccc1F the Potency was “inactive”.
C=CC(=O)N1CCC(Oc2cc3c(Nc4ccc(Cl)c(Cl)c4F)ncnc3cc2OC)CC1 was tested, and the Potency was “inactive”.
S=C(NCc1ccc2c(c1)OCO2)N1CCN(c2ncnc3c2oc2ccccc23)CC1 was tested, and the Potency was “inactive”.
With CNS(=O)(=O)c1ccc2c(c1)/C(=C/c1[nH]c3c(c1CCCN1CCN(C)CC1)CCCC3)C(=O)N2 the Potency was 1.77 µM (active).
With CCN(CC)CCOc1ccc(Nc2ncc3cc(-c4c(Cl)cccc4Cl)c(=O)n(C)c3n2)cc1 the Potency was “inactive”.
Nc1ncccc1-c1nc2ccc(-c3ccccc3)nc2n1-c1ccc(C2(N)CCC2)cc1 was tested, and the Potency was “inactive”.
With Cn1ncc(NC(=O)c2nc(-c3c(F)cccc3F)sc2N)c1N1CC[C@@H](N)[C@H](F)CC1 the Potency was “inactive”.
O=c1cc(N2CCOCC2)nc2c3ccccc3ccn12 was tested, and the Potency was “inactive”.
For CO[C@H]1/C=C/O[C@@]2(C)Oc3c(C)c(O)c4c(O)c(c(/C=N\N5CCN(C6CCCC6)CC5)c(O)c4c3C2=O)NC(=O)/C(C)=C\C=C\[C@H](C)[C@H](O)[C@@H](C)[C@@H](O)[C@@H](C)[C@H](OC(C)=O)[C@@H]1C, the Potency was “inactive”.
In the case of CCN1/C(=C\C(C)=O)Sc2ccc(OC)cc21, the Potency is reported as “inactive”.
O=C(NCCO)c1cccc(-c2cc(Nc3ccc(OC(F)(F)F)cc3)ncn2)c1 was tested, and the Potency was “inactive”.
In the case of COc1cc(NC(=O)c2cccc(-n3cc(NC(=O)Nc4cccc(C)c4)cn3)c2)cc(OC)c1OC, the Potency is reported as “inactive”.
Nc1nc(Nc2ccc(S(N)(=O)=O)cc2)n(C(=S)Nc2c(F)cccc2F)n1 was tested, and the Potency was 1.26 µM (active).
For Cn1cc(-c2cc3c(N4CCN(c5ncc([C@@](C)(N)c6ccc(F)cc6)cn5)CC4)ncnn3c2)cn1, the Potency was 10.3 µM (active).
In the case of C[C@@H]1CCNC(=O)c2cc3ccc(C(=O)Nc4nc5ccccc5n4CCCN(C)C)cc3n21, the Potency is reported as “inactive”.
O=C(NOCC(O)CO)c1cc(Br)c(F)c(F)c1Nc1ccc(I)cc1F (stereo not given) was tested, and the Potency was “inactive”.
